target: WDR7; experiment: pooled miR-30 sensor sort-seq; sequence = guide strand; conditions: shRNA
Also: reference of the scale not given here.

Sequence | sensor-assay potency score (higher = more potent)
TTAGGTTTGTCTTTATTGCTTG | 0.201
TTAATTTGCAGTTCTACTGAAA | -0.417
TTTGTCCGTCGTGACATCCTGT | -0.661
TTAGACAAACAAGTGATTGATG | -0.425
TAAGTGAATCAACAGCAGCAGG | -1.52
TAACACAGTGCATAGCAGCTAA | -0.462
ATATTTGGAACACACAACCAAA | -1.51
TTGTCCGTCGTGACATCCTGTT | -0.875
TAGCTGACCATGTAGAACCTGC | 0.024
TGTCTTTATTGCTTGAACCATC | -1.06
TTTAGAATCTCAACTGCTGTTA | 0.0218
TATTGCTTGAACCATCAGGGAG | -0.959

target: WDR96; experiment: as above; conditions: shRNA

Sequence | sensor-assay potency score (higher = more potent)
TTTCTCTAGAGCTTAATTCTTC | -0.586
TTTTTGAGTAGTTTCTTGCAGT | -0.3
TAGATTTCCGAACAGCTTCTGA | -0.901
TACATCTTTACTTTCCATCATG | -0.972
TTACACAAAATGATACTCGATT | -0.176
TTGCCTTTCAATTTGGTCCTTC | 0.277
TTGCTGATCATAAACGACGTGC | 0.0797
TAAGTTGTCATAGTGCTCCTTG | 0.702
TACACAAGCACAATCCTCCAGC | -0.19
TCATCTTGCACAACAAGCGTTC | -0.652
TAATCTTTCAACTTCAGTCTGT | 0.842

— the OligoGym collection
